Several values for one entry are separate records, joined by “and”; a condition that tells them apart may be missing. Equal entries are not always repeated. Activity calls are given as the source filed them. Unless noted, how the calls were made is not given here.
What was measured:
[1] = compounds altering circadian rhythm period length – cell-based, LOPAC library, luminescence reporter (AID 2774); settings: circadian reporter cells, at 7 µM, actives lie on both sides;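 further: values are relative to mean of DMSO wells on each plate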
[2] = tested on: Hepatitis C virus NS3 helicase; assay: blockers of NS3h binding to ssDNA – biochemical, fluorescence polarization, LOPAC1280 library, primary screen (AID 687035; in the data active means inhibition above about 37%); settings: Purified HCV NS3 helicase, Cy5-dT15 ssDNA binding fluorescence polarization; stronger effect = higher value; concentration not given here
[3] = compounds altering Cy5-DNA-NS3h complex signal – biochemical, LOPAC1280, artefact control for HCV NS3 helicase inhibitor project (AID 687037); settings: Cy5-DNA-NS3h complex fluorescence interference counterscreen
[4] = viability loss with induced miR-34 in A549 – imaging, A549 dox-inducible miR-34, nuclei and caspase counts, primary screen (AID 1347080;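 active means compounds whose cell count with miR-34 switched on is under 0.7 times the count with it off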); settings: A549 miR-34 inducible, Hoechst nuclei count, 48 h
[5] = chitosan synthesis blockers in C. neoformans – flow cytometry, Cibacron Brilliant Red staining (AID 1347148); settings: Cryptococcus neoformans chitosan, stronger effect = lower value; at 10 µM unless noted;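 further: compound exposure lasted three days at 37 degrees C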
[6] = blockers of cellular phospholipid synthesis – cell-based, LOPAC library, screen 4, primary screen (AID 1347384); settings: animal cells, phospholipid biosynthesis inhibition screen; at 10 µM
[7] = galactose survival enhancers in mitochondrial complex I cybrids – cell-based, galactose medium, ATP luminescence, primary screen (AID 1645843;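 active means z-score of at least 1.8 in each of two replicates, scored against plate mean and spread of sample wells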;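 further: positive z means more ATP and so rescue of galactose-driven cybrid death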); settings: complex I mutant cybrid cells, 72 h, stronger effect = higher value
[8] = compounds altering viability of human ES cells (AID 493140); settings: human embryonic stem cell survival screen; stronger effect = higher value;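 further: cells exposed to compounds for four days before counting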
[9] = P. berghei load reduction in hepatocytes – cell-based, HepG2, luciferase luminescence, HepG2 viability, primary screen (AID 624349; in the data active means parasite load remaining mostly below about 12%, no sharp cut-off; inactive means mostly above about 10%;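 further: 100% = mean of DMSO negative control wells on the same plate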); settings: P. berghei liver stage in HepG2, luciferase luminescence, concentration not given here; parasite load remaining: stronger effect = lower value; viability: measured here: HepG2 viability without parasites
[10] = MELAS cybrid and Rieske KO viability enhancers – cell-based, MELAS cybrids, Rieske KO mouse fibroblasts, CellTiter-Glo, primary screen (AID 1508586;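 active means mean z-score across replicates of 1.96 or higher in either the MELAS or the Rieske mutant cell line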;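 further: z relative to plate mean and SD of compound and empty wells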); settings: low glucose
[11] = stronger effect = lower value, cell number ratio, induced over uninduced
[12] = measured here: relative caspase fold change +Dox/-Dox
[13] = measured here: total cells with miR-34 induction, stronger effect = lower value
[14] = measured here: total cells without miR-34 induction

Compound	period change [1]	inhibition [2]	fluorescence ratio (interference) [3]	fold change [4, 11]	fold change [4, 12]	cell count [4, 13]	cell count [4, 14]	fold fluorescence [5]	outcome [6]	z-score [7]	survival [8]	parasite load remaining [9]	viability [9]	z-score ([10]; MELAS cybrid survival, CellTiter-Glo 48 h, stronger effect = higher value)	z-score ([10]; Rieske KO mouse fibroblast survival, CellTiter-Glo 72 h)
CCCCCC[C@@H]([C@@H](C)O)n1cnc2c(N)ncnc21	0.15 h (inactive)	-4% (inactive)	1 (inactive)	0.934 (inactive) and 0.834 (inactive)	0.993 and 0.703	8420 and 3190	9020 and 3820	5.1 [at 180.3 µM] (inactive)	inactive	-0.69 (inactive)					
CCCCC[C@H](O)/C=C/C1=C(C/C=C\CCCC(=O)O)C(=O)CC1				0.969 (inactive) and 0.886 (inactive)	1.57 and 1.52	6100 and 5600	6300 and 6320	3.98 (inactive)			130 (inactive)				
C[C@@]1(C2CCCC2)Cc2cc(OCC(=O)O)c(Cl)c(Cl)c2C1=O	0.04 h (inactive)	-6% (inactive)	1 (inactive)	1.13 (inactive) and 0.909 (inactive)	0.91 and 1.29	11200 and 5500	9900 and 6050	4.41 [at 140 µM] (inactive)	inactive	0.845 (inactive)					
CCCCC[C@H](O)/C=C/[C@@H]1[C@H]2C/C=C\CCCC(=O)O[C@@H]1C[C@@H]2O				0.912 (inactive)	0.907	5380	5900								
CCCCC[C@H](O)/C=C/[C@H]1[C@H](O)CC(=O)[C@@H]1C/C=C\CCCC(=O)OC				0.938 (inactive)	1.71	5670	6040								
O=C1C(Nc2ccccc2)=CC(=O)c2ncccc21				0.735 (inactive) and 0.883 (inactive)	1.99 and 0.965	1070 and 904	1450 and 1020	7.9 [at 199.8 µM] (inactive)							
CC[N+](C)(CC)CCC[n+]1c(-c2ccccc2)c2cc(N)ccc2c2ccc(N)cc21				0.82 (inactive) and 0.917 (inactive)	1.46 and 1.13	7160 and 5250	8730 and 5720	8.39 [at 120.6 µM] (inactive)			5.17 (inactive)	62.2% (inactive)	92.5%	-0.661 (inactive)	1.71
CC12C(=O)OC(=O)C1(C)C1CCC2O1 (stereo not given)	-0.375 h (inactive)	0% (inactive)	1 (inactive)	1.31 (inactive) and 0.948 (inactive)	1.51 and 0.943	607 and 462	465 and 488	5.03 [at 254.8 µM] (inactive)	inactive	-1.43 (inactive)	0 (inactive)				
